# This is part of a sample that, as a whole, favours compounds with a hit. Of some 83,000 tested, about 20% had one in any assay.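 Percent growth is the endpoint: 0 to 100 indicates growth inhibition (40 means 60% inhibition), 0 means no net growth, and negative values indicate cell death.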 Unmarked numbers belong to inactive results. Active and inactive are the calls of the source. How the source made its calls: active means growth percent below 10; inactive means the rest.
# Legend:
# Assay in all cases: NCI-60 one-dose screen, 48 h (100 = growth as untreated, 0 = no growth, -100 = all killed)
# Details in all cases: 10 µM unless noted
# RPMI-8226 leukemia = system: RPMI-8226 leukemia
# OVCAR-8 ovarian = system: OVCAR-8 ovarian
# OVCAR-5 ovarian = system: OVCAR-5 ovarian
# OVCAR-4 ovarian = system: OVCAR-4 ovarian
# SK-OV-3 ovarian = system: SK-OV-3 ovarian
# OVCAR-3 ovarian = system: OVCAR-3 ovarian
# HS 578T breast = system: HS 578T breast
# NCI/ADR-RES ovarian = system: NCI/ADR-RES ovarian
# T-47D breast = system: T-47D breast
# IGROV1 ovarian = system: IGROV1 ovarian
Structure (SMILES),growth (RPMI-8226 leukemia),growth (OVCAR-8 ovarian),growth (OVCAR-5 ovarian),growth (OVCAR-4 ovarian),growth (SK-OV-3 ovarian),growth (OVCAR-3 ovarian),growth (HS 578T breast),growth (NCI/ADR-RES ovarian),growth (T-47D breast),growth (IGROV1 ovarian) [%]
CCOC(=O)c1c(C)nc(C)c(C(=O)OCC)c1-c1cccnc1,104%,112%,97.8%,97.8%,99.2%,115%,122%,103%,92%,
O=C(C(Br)Br)C(Br)C(Br)c1ccccc1 (stereo not given),78.1%,88%,108%,43.1%,116%,1.96% (active),104%,94.5%,49.7%,
Cc1c(C(N)=O)sc2ncn(Cc3ccccc3)c(=O)c12,59.5%,110%,101%,111%,106%,104%,67.7%,105%,98.1%,
C[n+]1ccc(Nc2ccc(NC(=O)c3ccc(Nc4cc[n+](C)c5ccc(N)cc45)cc3)cc2)cc1,68.1%,94.8%,90.6%,103%,99.1%,115%,108%,99.4%,102%,
Nc1nc(Cl)c2[nH]cnc2n1,107%,109%,93.5%,101%,93.2%,125%,117%,51%,103%,
CCOC(=O)C1=C(COCCN)NC(C)=C(C(=O)OC)C1c1ccccc1Cl (stereo not given),45.9%,82%,74.7%,78.9%,94.2%,68.5%,80.3%,80%,,
O=C1NCN(CCO)CN1,85.6%,99.9%,101%,98.5%,95.4%,107%,96.7%,102%,89.9%,
O=C(Nc1cccc2ccccc12)c1cc2c(cc1Br)OCO2,66.1%,106%,96.8%,83.5%,80.9%,104%,125%,92.5%,83.9%,
Nc1ncc(-c2cnn(C3CCNCC3)c2)cc1-c1nc2cc(Cl)ccc2o1,-81% (active),-52.5% (active),-81.2% (active),-83.1% (active),-81.5% (active),-100% (active),-68.4% (active),-50.5% (active),-77.4% (active),
O=C(/C(=C/c1cccc([N+](=O)[O-])c1)c1ccccc1)c1ccccc1,-7.27% (active),13%,74.5%,,105%,23.4%,44.9%,35.8%,69.8%,60.4
COc1ccc(-c2nnc(COc3ccc(NC(=O)Nc4cc(C(F)(F)F)cc(C(F)(F)F)c4)cc3F)o2)cc1,-25.8% (active),11.4%,29%,19.2%,18.4%,2.67% (active),16.8%,10.6%,20.4%,
COc1cc2cn3c4ccc(O)cc4nc(N)c3c2cc1OC,19.9%,29.6%,45.3%,38.7%,27.2%,1.25% (active),,42.4%,12.5%,
C[n+]1c2ccccc2c(NC2CCNCC2)c2[nH]c3ccccc3c21,-40.8% (active),15.2%,36.3%,4.1% (active),-0.545% (active),-1.97% (active),-38% (active),96.5%,-9.19% (active),
CC(=O)Oc1c(C)c(OC(C)=O)c2c(c1C(C)=O)OC1CC(=O)C(C(C)=O)=C(O)C21C (stereo not given),78.3%,105%,102%,99%,98.2%,118%,109%,80.7%,103%,
CC1=NN(c2ccccc2Cl)C(=O)/C1=C\c1cn(S(=O)(=O)c2ccc(C)cc2)c2ccccc12,113%,108%,88.1%,103%,105%,110%,116%,85.1%,91.5%,
CCC(=O)Nc1ccccc1C#C/C=C\C#Cc1ccccc1C(F)(F)F,100%,106%,53.8%,85.8%,52.3%,70.2%,17.1%,27.2%,65.4%,
C=CC1=C(C(=O)O)N2C(=O)[C@@H](NC(=O)/C(=N\O)c3csc(N)n3)[C@H]2SC1 (stereo in doubt),113%,102%,95.7%,,107%,108%,103%,98%,114%,120
CO[C@H]1/C=C/O[C@@]2(C)Oc3c(C)c(O)c4c(O)c(c(/C=N/N5C(C)CN(Cc6ccccc6)CC5C)c(O)c4c3C2=O)NC(=O)/C(C)=C\C=C\[C@H](C)[C@H](O)[C@@H](C)[C@@H](O)[C@@H](C)[C@H](OC(C)=O)[C@@H]1C (stereo not given in full),83.5%,75.6%,99.1%,89.8%,116%,,84.6%,-20.3% (active),81.4%,
O=C1CCCN1C1CCN(Cc2cc3ccccc3[nH]c2=O)c2ccccc21 (stereo not given),3.19% (active),101%,91.3%,82.6%,93.8%,98.8%,98%,97.4%,60.1%,
CCS(=O)(=O)OCCCl,120%,103%,80.8%,100%,87.4%,,104%,-5.43% (active),102%,
CC(=O)Nc1ccc2c(c1)Cc1c(F)c(F)c(F)c(F)c1-2,22.5%,79.6%,44.1%,85.7%,113%,105%,96.6%,-39.9% (active),85.6%,
Cc1ccc(NC(=O)Nc2ccc(-c3cccnc3)cc2N2CCC(CO)CC2)cc1,19.4%,44.2%,43.6%,45%,28.4%,4.71% (active),10.6%,40%,42.7%,
CCCCCCCCCCC[C@@H](C[C@H]1OC(=O)[C@H]1CCCCCC)OC(=O)[C@@H](CC(C)C)NC=O,0.857% (active),62.9%,94.4%,,88.1%,69%,53.6%,37.5%,76.5%,60.3
Fc1ccc([C@@H]2CCNC[C@H]2COc2ccc3c(c2)OCO3)cc1,32.9%,95.9%,73.5%,90%,90.8%,81.3%,82.8%,86.3%,63.7%,
Cc1cc(NCCCNc2ccnc3cc(Cl)ccc23)nc(N2CCN(C)CC2)n1,38.5%,77.1%,86.6%,,106%,80%,91.9%,107%,81.4%,83.1
Cc1ccc(C(C)C)cc1NC(=O)Nc1ccc([N+](=O)[O-])cc1,-61.9% (active),15.2%,26.8%,28.2%,7.01% (active),-21.9% (active),14.7%,-10.7% (active),0.428% (active),
O=C(CCc1nnc(Cn2cncn2)o1)c1nc2ccccc2[nH]1,108%,107%,107%,,116%,122%,127%,105%,108%,118
CCC(c1ccccc1)c1noc(CCN(CC)CC)n1 (stereo not given),76.7%,94.8%,89.8%,109%,97%,115%,125%,105%,94.4%,
Cn1c(=O)c2nc(SCc3ccccc3)n(C)c2n(C)c1=O,117%,106%,97.6%,118%,99.2%,117%,104%,112%,98.4%,
CN(C)c1ccc(/C=C\c2ccnc3ccccc23)cc1,-18.1% (active),63.6%,65%,68.2%,55.2%,,84.9%,-35.5% (active),65.4%,

# — PubChem BioAssay (NCI)
